# Bioassay records (PubChem BioAssay)
# The list is not random: actives were taken first. Their share in the collection is about 1.3%.
# USP2a inhib: blocks human ubiquitin-specific protease USP2a. O75604. USP2a enzymatic assay, qHTS inhibition. Potency, µM (highest dose often 38.3 µM), for the others: at the top dose activity change, negative = inhibition, hits mostly inhibitors. hit rate 0.1% among 60,000; also: potency is read from the fitted curve at half-maximal effect; nearly all actives have a fitted effect of over 60% in size
# Target sequence (O75604 whole entry, looked up): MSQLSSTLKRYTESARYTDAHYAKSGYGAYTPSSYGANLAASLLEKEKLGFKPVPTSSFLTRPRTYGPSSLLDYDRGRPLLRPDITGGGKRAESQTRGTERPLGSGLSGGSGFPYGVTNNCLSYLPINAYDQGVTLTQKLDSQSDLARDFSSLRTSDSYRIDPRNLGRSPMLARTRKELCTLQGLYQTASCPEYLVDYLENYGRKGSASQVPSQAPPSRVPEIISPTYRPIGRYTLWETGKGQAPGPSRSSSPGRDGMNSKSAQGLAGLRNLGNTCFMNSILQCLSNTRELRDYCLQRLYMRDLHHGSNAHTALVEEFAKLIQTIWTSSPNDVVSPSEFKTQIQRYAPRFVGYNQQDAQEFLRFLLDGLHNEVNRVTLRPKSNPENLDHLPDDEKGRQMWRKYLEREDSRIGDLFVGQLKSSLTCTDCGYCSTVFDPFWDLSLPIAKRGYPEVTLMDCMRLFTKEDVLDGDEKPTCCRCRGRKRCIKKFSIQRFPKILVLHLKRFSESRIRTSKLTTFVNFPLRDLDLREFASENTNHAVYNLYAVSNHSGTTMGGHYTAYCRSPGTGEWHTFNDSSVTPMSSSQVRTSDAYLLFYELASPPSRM
#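 USP2 core (20 nM final) was preincubated with compound for 30 min at RT in 20 mM Tris-HCl pH 8.0, 2 mM CaCl2, 2 mM beta-mercaptoethanol; Ub-PLA2 (20 nM) plus NBD C6-HPC (20 uM) then added, fluorescence read after 2.5 h.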
# ERK AVP inh: blocks ERK signaling stimulated by vasopressin. hit rate 0.99% among 72,000. HEK293-V1b, vasopressin-stimulated pERK AlphaScreen. Potency, µM (titrated, usually from 57.5 µM), for inactives: at the top dose activity, negative = inhibition, usual class: inhibitors; also: potency is read from the fitted curve at half-maximal effect; % is scaled to controls: 0 for no effect and ±100 for the full control effect; nearly all actives have a fitted effect of over 55% in size
#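 HEK293 cells stably expressing V1b receptor, preincubated 30 min at 37 °C with compound, then stimulated 5 min with 25 nM vasopressin. Phospho-ERK by AlphaScreen SureFire after 5 h RT; normalized to DMSO and vasopressin; AC50 by Hill fit.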
# Pol III holo inh: DNA polymerase III holoenzyme inhibition; AID 603; Potency, µM (highest dose often 57.1 µM), for the others: at the top dose activity change, negative = inhibition; hit rate 0.25% among 71,000; reconstituted DNA polymerase III holoenzyme replication, biochemical; also: potency is read from the fitted curve at half-maximal effect; % is scaled to controls: 0 for no effect and ±100 for the full control effect
#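 Reconstituted *E. coli* holoenzyme (0.35 nM Pol III, 1 nM beta, 154 nM SSB, 2 nM primase) was preincubated with compound for 15 min at RT. Synthesis on 1.4 nM ssM13Gori ran 35 min, then was stopped with PicoGreen/EDTA and read as dsDNA fluorescence.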
# BRCT PPI red: disrupts BRCA1 BRCT binding to phosphoprotein, red fluorophore readout; P38398; BRCT-phosphopeptide binding, red fluorescence polarization; Potency, µM (titrated, usually from 76.9 µM), for the others: at the top dose activity change, negative = inhibition, most hits filed as inhibitors; hit rate 0.03% among 75,000; also: % is scaled to controls: 0 for no effect and ±100 for the full control effect
#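 Fluorescence polarization: 100 nM His-tagged BRCA1 BRCT with 100 nM TAMRA-labelled phospho-BACH1 decapeptide, phosphate buffer pH 7.3 with 150 mM NaCl, DTT, 0.01% Tween 20; 12 min RT. Binding inhibition seen as FP decrease.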
# TsaE inh: YjeE (TsaE) inhibition, E. coli | purified YjeE enzyme, qHTS inhibition assay | Potency, µM | AID 605 | P0AF67 | hit rate 0.05% among 71,000
#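 Fluorescence polarization of a BODIPY Texas Red–ADP probe (2 uM) bound to purified YjeE (10 uM) was read after 15 min room-temperature incubation with compounds. Loss of polarization marks inhibitors; ADP serves as titrated control.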
# BRCT inh green: inhibitors of human BRCA1 BRCT-phosphoprotein interaction (green fluorophore) | P38398 | BRCA1 BRCT-phosphopeptide binding, green fluorescence polarization | Potency, µM (series often up to 76.9 µM), inactives show top-dose activity change, negative = inhibition, hits mostly inhibitors | hit rate 0.05% among 75,000 | AID 875;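 also: potency is read from the fitted curve at half-maximal effect; plate controls were peptide without protein for full effect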
#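 Fluorescence polarization: His-tagged BRCT (~35 kDa BRCA1 C-terminus, 250 nM) bound to 100 nM fluorescein-labeled phosphorylated 10-aa BACH1 peptide, pH 7.3 phosphate buffer with DTT and Tween 20. Compounds incubated 12 min at room temperature; inhibition read as lowered polarization.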
# * marks the source's active call; other numbers are inactive results; i = inactive; ? = inconclusive; · = no result given; [ ] = remark or other dose. Calls follow the shape of the dose curve; as a rule, active = well fitted curve in the direction sought with a large enough effect; inconclusive = small, poorly fitted or top-dose-only effect, or another doubt; inactive = no such curve, though single readings can be large; an effect the other way counts as inactive or inconclusive.
SMILES,USP2a inhib,ERK AVP inh,Pol III holo inh,BRCT PPI red,TsaE inh,BRCT inh green
Nc1nc(Nc2ccccc2)nc2c1ncn2[C@@H]1O[C@@H](CO)[C@H](O)[C@@H]1O,4%,2%,-2%,1%,i,-3%
Cc1ccc2nc(CSc3nnc(-c4ccco4)o3)cc(=O)n2c1,16%,?,20µM*,-21%,i,-12%
CN1CCc2c(sc3c2C(=O)NC(c2cn(Cc4ccccc4)c4ccccc24)N3)C1 (centres undefined),20%,13µM*,-6%,1%,?,29%
O=C(c1oc2ccccc2c1CSCc1ccccc1)N1CCN(c2ncccn2)CC1,5%,5µM*,?,-1%,i,7%
COc1cc(/C=N/NC(=O)c2cc(-c3ccccc3)n[nH]2)cc(OC)c1OC,·,·,·,4%,·,0%
O=C(O)/C=C(/C(=O)O)[C@]12CCN3CC4=CCO[C@@H]5CC(=O)N[C@@H]1[C@H]5[C@H]4C[C@H]32,·,4%[11.5 µM],-11%[11.4 µM],0%[15.4 µM],i,-3%[15.4 µM]
O=C(Nc1nc(-c2ccccc2)ns1)c1cccs1,-7%,3%,-10%,0%,i,-4%
O=C(Nc1nc(-c2ccccc2)cs1)c1cccs1,5%,16µM*,2%,0%,i,2%
Cc1ccc2nc(NC(=O)CNS(=O)(=O)c3ccc(Br)s3)sc2c1,19%,-19%,6%,1%,i,-2%
C=CCn1c(=O)c(C(=O)NCCNCC)c(O)c2ccccc21,13µM*,-22%,-6%,0%,i,3%
Cc1ccccc1-c1nc(N2CCN(C)CC2)c2ccccc2n1,28%,-25%,-6%,0%,i,1%
Cc1nc2ccc(N)cc2s1,·,·,-1%,-2%,i,-3%
N=c1ccn2c(n1)O[C@@H]1[C@@H](O)[C@H](CO)O[C@H]12,0%,0%,9%,2%,i,1%
Cc1ccc2c(c1)c1c(n2C)C(C(N)=O)CCC1 (centres undefined),6.3µM*,-8%,1%,1%,i,-3%
COc1ccc(C)cc1NCc1cccc(OC)c1OC,-5%,?,0%,-1%,i,-1%
CN[C@]1(C)[C@@H]2CC[C@@H](C2)C1(C)C,-3%,22%,-2%,-1%,i,-2%
COc1ccccc1CNc1ncnc2ccc(-c3ccccc3OC)cc12,169%,20µM*,10%,1%,i,-2%
Cc1csc(NC(=O)CCCSc2nc3ccccc3s2)n1,1%,16µM*,2%,3%,i,2%
CN1CCN(c2ccccc2NC(=O)c2ccc(Br)o2)CC1,8%,20µM*,-4%,-1%,i,2%
COc1ccc(OCc2nnc3n2N=C(c2ccc(OC)cc2)CS3)cc1,·,25µM*,-5%,0%,i,-1%
